# Pf growth 48h – inhibits P. falciparum growth in the first generation, 48 h; Potency, µM (top dose mostly 28.7 µM), for the others: at the highest dose activity change, negative = inhibition, most hits filed as inhibitors; P. falciparum luciferase growth in erythrocytes, 48 h; 310,000 tested, 5.9% active; AID 504832; note: potency is the fitted concentration of half-maximal effect; % is set by controls: 0 for no effect and ±100 for the full control effect
#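 Compounds are pin-transferred into medium, infected erythrocytes (2% hematocrit, 0.1% parasitemia final) are added, and plates sit one parasite generation at 37 C in 5% CO2. Detection reagent is then added and luminescence measured.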
# HCMV antiviral – human cytomegalovirus inhibition | HFF cells, HCMV-luciferase reporter, 72 h; active compounds read low | activity change, negative = inhibition, % at 57.5 µM | 410,000 tested, 4.5% active | AID 1259415; in the data active = activity change below about -60%; inconclusive = no clear call, values can overlap the other calls; inactive = above about -39%; note: % is set by controls: 0 for no effect and ±100 for the full control effect
#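 Two-dose cell screen: HFF monolayers treated with compounds and infected with luciferase-expressing HCMV at 1 PFU/cell, 72 h at 37C, then lysed for luciferase measurement.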
# HCV inh – HCV inhibition; Huh7.5.1 HCVcc-Cre infection, luciferase reporter, 44 h; Potency, µM (top dose mostly 41.8 µM), for the others: at the top dose activity change, negative = inhibition, most hits filed as inhibitors; 340,000 tested, 3.4% active; note: potency is the fitted concentration of half-maximal effect; % is set by controls: 0 for no effect and ±100 for the full control effect
#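 1,000 cells/well; 4 h culture; + compound; + HCVcc-Cre (~0.5 moi); 44 h; luciferase substrate, RT 15 min; read 15 sec.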
# Shiga toxin inh – inhibitors of Shiga toxin in Vero cells; AID 2315; 290,000 tested, 9.2% active; inhibition, % at 38.7 µM; Vero cells, Shiga toxin protein synthesis inhibition reporter; in the data active = inhibition mostly above about 28%, no sharp cut-off; inactive = mostly below about 43%; note: 0% is about no effect
# Pf growth 96h – inhibits malaria parasite growth, 96 h; P. falciparum luciferase reporter growth, 96 h; Potency, µM (highest dose often 28.7 µM), for inactives: at the highest dose activity change, negative = inhibition, usual class: inhibitors; 320,000 tested, 6.9% active; AID 504834; note: potency is the fitted concentration of half-maximal effect; % is set by controls: 0 for no effect and ±100 for the full control effect
#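 Parasite growth measured via integrated firefly luciferase reporter in P. falciparum. Infected erythrocytes at 2% hematocrit, 0.05% parasitemia final were treated 96 hours at 37 C under 5% CO2, and luminescence was read.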
# CHX counter – counter-screen hit for Shiga toxin inhibitors, cycloheximide. cell reporter, cycloheximide protein synthesis inhibition counterscreen. max response, %. 300,000 tested, 12% active. AID 2314; in the data active = max response mostly above about 13%, no sharp cut-off; inactive = mostly below about 14%; note: read at 38.3 µM for the half of the compounds with a filed dose; 0% is about no effect
# * marks the source's active call; other numbers are inactive results; i = inactive; u = inconclusive; x = no result shown; [ ] = dose if it differs, or a comment. Shown are actives, neighbours in structure and some others; about 21% of the full set was active somewhere. Unless noted, calls come from the whole dose curve; as a rule, active = well fitted inhibition curve with a large enough effect; inconclusive = small, poorly fitted or top-dose-only effect, or another doubt; inactive = no such curve, though single readings can be large or run the other way.
SMILES,Pf growth 48h,HCMV antiviral,HCV inh,Shiga toxin inh,Pf growth 96h,CHX counter
CSc1ncccc1C(=O)OCC(=O)c1ccccc1,-15%,12,8%,11,41%,14
O=C(O)Cn1nnnc1SCC(=O)Nc1ccc(F)cc1F,3%,-14,20%,3,-2%,-2
CCN(CC)S(=O)(=O)c1ccc(N2CCCCS2(=O)=O)cc1,x,24,x,x,x,x
COc1cc(/C=N/NS(=O)(=O)c2ccc3ccccc3c2)ccc1OCCN1CCOCC1,1%,15,13%,25,u,18*
COc1ccc2cc(-c3ccon3)ccc2c1,-9%[0.00184 µM],x,-4%,107*,125%,32*
COc1ccc(C(CNC(=O)Nc2ccc(Cl)cc2)N2CCN(C)CC2)cc1 (centres undefined),u,0,u,10,u,0
O=C1C(c2ccccc2)=[N+]([O-])c2ccccc21,0.66µM*,26,10µM*,x,0.37µM*,x
CC1=C(C(=O)OCC2CCCO2)C(c2ccccc2)NC(=O)N1 (centres undefined),18%,0,6%,-21,19%,-5
COc1ccc(-n2nc3ccc(NC(=O)c4c(OC)cccc4OC)cc3n2)cc1,x,52,x,52,x,36*
Cc1cc(C)c(NC(=O)CN2c3ccccc3S(=O)(=O)c3ccccc32)c(C)c1,x,24,x,x,x,x
CCCCNC(=S)NNC(=O)c1nn(C)c(C)c1Cl,24%,40,6%,74*,63%,29*
Cc1ccc2cc(CN(CC(C)C)S(=O)(=O)c3cccc4nonc34)c(=O)[nH]c2c1,u,-9,5%,-7,10µM*,-11
CCCCN1C(=O)C2ON(c3ccccc3C)C(c3ccco3)C2C1=O (centres undefined),13µM*,-23,-1%,6,85%,-1
COc1cc(C(=O)Nc2ccc3nn(-c4ccc(F)cc4)nc3c2)cc(OC)c1OC,x,-11,x,x,x,x
COCCn1c(-c2ccc(SC)cc2)nc2c1c(=O)[nH]c(=O)n2CC(C)C,-49%,31,-9%,25,4%,24*
O=C(Oc1cccc([N+](=O)[O-])c1)c1cc(-c2ccccc2)nc2ccccc12,29%,15,2%,-4,u,-1
NS(=O)(=O)OCC1CCCCC1,0%,-3,25%,-4,2%,-3
N#Cc1nc(-c2ccccc2)oc1NCCCn1ccnc1,u,75,11%,70,u,16*
CCC(C)NC(=O)c1oc2ccc(S(=O)(=O)N3CCC4(CC3)OCCO4)cc2c1C (centres undefined),u,-36,-9%,4,u,-3
COc1nc(-c2ccccc2)nnc1-c1ccccc1,119%,109,-9%,85*,108%,41*
O=C(CSc1ccccc1C(=O)O)c1ccc([N+](=O)[O-])cc1,62%,-6,2%,8,93%,-5
COc1ccccc1C1CC(=O)Oc2cc3c(cc21)OCO3 (centres undefined),x,x,x,i,x,1
N/C(=N\OC(=O)c1csnn1)c1ccc(C(F)(F)F)cc1,88%,31,-3%,72*,66%,40*
Cc1ncc(CO)c2c1Oc1nc(-c3ccccc3)nc(SCC(=O)N3CCCCC3)c1C2,u,-38,u,-2,u,-9
NC(=O)c1oc2ccccc2c1NC(=O)c1ccc([N+](=O)[O-])o1,9.3µM*,-102*,u,28*,-20%,15
O=Cc1cccn1-c1ccc2ccccc2c1,59%,u,0%,42*,6%,29*
Cc1ccc(NC(=O)Cn2c(=O)c3cccn3c3ccccc32)c(C)c1,u,7,-1%,-3,u,-2
COCCOC(=O)/C=C1/NC(=O)CS1,8%,33,-4%,-13,u,1
Cc1ccc(-n2ncc(C(=O)NCC3CCN(C4CCCC4)C3)c2C2CCN(C(=O)OC(C)(C)C)CC2)cc1C (centres undefined),13µM*,-29,11%,-4,2.3µM*,18

# From PubChem BioAssay
